Reference: the supplement of paper PMC6135742
Counter-ions that a name gives are not always drawn. ± gives the standard deviation of the averaged measurements. Whole data set: some 2,600 compounds, median “MBP+ mature oligodendrocyte number relative to DMSO vehicle control” near -0.34, cut for the highest 2% near 13. The sample holds the highest values, similar compounds and a random draw of the others, so the mix is not that of the screen.

These compounds were tested on jimpy (Plp1 jimpy) mouse iPSC-derived oligodendrocyte progenitor cells (assay: MBP+ mature oligodendrocyte number relative to DMSO vehicle control (SDs above negative control mean); higher = more surviving jimpy oligodendrocytes (rescue)). Conditions: 10 µM; 3 days.
Description: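 Primary phenotypic screen of >3,000 bioactive compounds (Selleck L1700 and Sigma LO1280 libraries) at a single dose of 10 µM. Compounds were added to jimpy (Plp1 mutant) mouse iPSC-derived OPCs at the start of thyroid hormone-induced oligodendrocyte differentiation, one well per compound in 384-well plates. After 3 days cells were stained for MBP, Sox10 and DAPI and imaged with an Operetta system. MBP+ oligodendrocyte number and total cell number were expressed as the number of SDs above the mean of the DMSO negative control on the same plate (n=16 control wells per plate). Hits were defined as >=4 SD for oligodendrocytes and >=2 SD for total cells.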

First: CN1c2ccccc2C(=O)N2CCc3c([nH]c4ccccc34)C21 (stereo in doubt) [Evodiamine]
Second: CN1CCC(=C2c3ccccc3CCc3sccc32)CC1 [Pizotifen Malate]
The “MBP+ mature oligodendrocyte number” value of the first is higher: -2.4 for the first, -6.09 for the second.

Going from Cc1ccc(NCCCc2ccccc2)c(N)c1 to Cc1ccc(Nc2c(F)cccc2Cl)c(CC(=O)O)c1 [Lumiracoxib], the “MBP+ mature oligodendrocyte number” value rises from less than -6.35 to 0.263.

Going from CC(C)S(=O)(=O)N[C@H]1CCOC[C@@H]1c1ccc(-c2ccc(C#N)s2)cc1 to CN(C)C(=O)c1ccc(S(=O)(=O)c2ccc(NC(=O)[C@@](C)(O)C(F)(F)F)c(Cl)c2)cc1, the “MBP+ mature oligodendrocyte number” value rises from -3.15 to 19.5.

Compared with CO[C@@H](C(=O)N1Cc2[nH]nc(NC(=O)c3ccc(N4CCN(C)CC4)cc3)c2C1)c1ccccc1, Cc1ccc(NC(=O)c2ccc(CN3CCN(C)CC3)cc2)cc1Nc1nccc(-c2cccnc2)n1 [Imatinib (STI571)] is higher in “MBP+ mature oligodendrocyte number” value: -6.61 for the first, -4.36 for the second.

Compared with CC(=O)[C@H]1CC[C@H]2[C@@H]3CCC4=CC(=O)CC[C@]4(C)[C@H]3CC[C@]12C [Progesterone], CC(=O)[C@H]1CC[C@H]2[C@@H]3C=CC4=CC(=O)CC[C@@]4(C)[C@@H]3CC[C@]12C [Dydrogesterone] is lower in “MBP+ mature oligodendrocyte number” value: 15.4 ± 7.2 for the first, 0.153 for the second.

Compared with C[C@]12C[C@H](O)[C@H]3[C@@H](CCC4=CC(=O)CC[C@@]43C)[C@@H]1CC[C@@H]2C(=O)CO [Corticosterone], CC[C@@H]1C(=O)N(C)c2cnc(Nc3ccc(C(=O)N[C@H]4CC[C@H](N5CCN(CC6CC6)CC5)CC4)cc3OC)nc2N1C(C)C [Volasertib (BI 6727)] is lower in “MBP+ mature oligodendrocyte number” value: 1.49 for the first, less than -4.81 for the second.

Compared with O=C1NC(=O)c2c1c(-c1ccccc1)cc1[nH]c3ccc(O)cc3c21, O=c1cc(-c2ccccc2)oc2cc(O)cc(O)c12 [Chrysin] is higher in “MBP+ mature oligodendrocyte number” value: less than -3.97 for the first, 4.59 for the second.

Compared with CC1(C)NC(=O)N(c2ccc([N+](=O)[O-])c(C(F)(F)F)c2)C1=O [Nilutamide], CNC(=O)c1ccc(N2C(=S)N(c3ccc(C#N)c(C(F)(F)F)c3)C(=O)C2(C)C)cc1F [Enzalutamide (MDV3100)] is higher in “MBP+ mature oligodendrocyte number” value: -0.755 for the first, 16.6 for the second.

Compared with CNC(=O)c1ccc(N2C(=S)N(c3cnc(C#N)c(C(F)(F)F)c3)C(=O)C23CCC3)cc1F, C[C@@H](O[C@H]1OCCN(Cc2nn(P(=O)(O)O)c(=O)[nH]2)[C@H]1c1ccc(F)cc1)c1cc(C(F)(F)F)cc(C(F)(F)F)c1 [Fosaprepitant dimeglumine salt] is lower in “MBP+ mature oligodendrocyte number” value: 5.74 for the first, -2.44 for the second.

Going from N=C(N)SCCc1c[nH]cn1 [Imetit dihydrobromide] to NCCCCC(=O)O [5-Aminovaleric acid hydrochloride], the “MBP+ mature oligodendrocyte number” value falls from -0.363 to -1.14.

Going from Cc1ccc(NC(=O)c2ccc(CN3CCN(C)CC3)cc2)cc1Nc1nccc(-c2cccnc2)n1 [Imatinib Mesylate (STI571)] to Cc1cc(-c2ccc(CC(=O)Nc3ccc(-c4cccnc4)cc3)cc2)ccn1, the “MBP+ mature oligodendrocyte number” value rises from -5.56 to 23.2.

Compared with Cc1cc(-c2ncc(CC(=O)Nc3ccc(-c4cnccn4)cn3)cc2C)ccn1, O=C(Nc1cccnc1)c1cc(-c2ccnc(F)c2)ccc1OCc1ccccc1 is lower in “MBP+ mature oligodendrocyte number” value: 13.8 for the first, -0.282 for the second.

Compared with COC[C@H](NC(=O)c1cnc(C)s1)C(=O)N[C@@H](COC)C(=O)N[C@@H](Cc1ccccc1)C(=O)[C@@]1(C)CO1 [Oprozomib (ONX 0912)], O=C(NCc1ccccc1)c1csc(Nc2ccncn2)n1 [Thiazovivin] is higher in “MBP+ mature oligodendrocyte number” value: -5.76 for the first, -3.47 for the second.

COc1cc2c(cc1O)[C@@H](Cc1ccc(O)c(Oc3ccc(C[C@@H]4c5cc(OC)c(OC)cc5CCN4C)cc3)c1)N(C)CC2 [Daurisoline] and COC(=O)C1=C(C)NC(C)=C(C(=O)OC)C1c1cccc(NC(=O)NCCCN2CCC(c3cccc(OC)c3)CC2)c1 cannot be ordered by “MBP+ mature oligodendrocyte number” value: less than -3.85 for the first, less than -3.85 for the second.

First: Nc1nc2c(ncn2[C@@H]2O[C@H](CO)[C@@H](O)[C@@H]2O)c(=O)[nH]1 [Ara-G hydrate]
Second: Nc1nccc2c1ncn2[C@@H]1O[C@H](CO)[C@@H](O)[C@H]1O [3-deazaadenosine]
The “MBP+ mature oligodendrocyte number” value of the first is higher: -0.925 for the first, -1.07 for the second.

First: Nc1ncnc2c1ncn2C1CCCC1 [9-cyclopentyladenine]
Second: N#CC[C@H](C1CCCC1)n1cc(-c2ncnc3[nH]ccc23)cn1
The “MBP+ mature oligodendrocyte number” value of the first is lower: -1.18 for the first, 2.47 for the second.

Compared with COc1cc2c(cc1-c1c(C)noc1C)ncc1[nH]c(=O)n([C@H](C)c3ccccn3)c12, c1ccc(-c2[nH]ncc2-c2ccnc3ccccc23)nc1 is higher in “MBP+ mature oligodendrocyte number” value: less than -6.01 for the first, -2.12 for the second.

Going from OC(CN1CCC(Cc2ccc(F)cc2)CC1)c1ccc(Cl)cc1 (stereo unspecified) [Eliprodil] to O=C(CCCN1CCC(O)(c2ccc(Cl)cc2)CC1)c1ccc(F)cc1 [Haloperidol], the “MBP+ mature oligodendrocyte number” value falls from 13.4 to 2.36 ± 1.1.

First: O=C1[C@H](CC[C@H](O)c2ccc(F)cc2)[C@@H](c2ccc(O)cc2)N1c1ccc(F)cc1 [Ezetimibe]
Second: O=C1c2ccccc2C(=O)c2c(NCCc3ccc(O)cc3)ccc(NCCc3ccc(O)cc3)c21
The “MBP+ mature oligodendrocyte number” value of the first is higher: 2.95 for the first, -4.41 for the second.

Compared with CCN(CC)CCNC(=O)c1ccc(NS(C)(=O)=O)cc1 [Sematilide monohydrochloride monohydrate], CCN(CC)CCNC(=O)c1cc(Cl)c(N)cc1OC [Metoclopramide hydrochloride] is higher in “MBP+ mature oligodendrocyte number” value: -0.439 for the first, 0.304 for the second.

Compared with CCCCNc1ncc(-c2ccc(CN3CCOCC3)cn2)c(NC2CCC(O)CC2)n1 (stereo unspecified), CCCCOc1ccc(OCCCN2CCOCC2)cc1 [Pramoxine HCl] is higher in “MBP+ mature oligodendrocyte number” value: -4.15 for the first, 14.3 for the second.

Compared with Cc1ccc(C(=O)Cn2c3c(sc2=N)CCCC3)cc1 [Pifithrin-? (PFT?)], Cc1ccc(C(=O)C(C)CN2CCCCC2)cc1 (stereo unspecified) [Tolperisone HCl] is lower in “MBP+ mature oligodendrocyte number” value: 17 for the first, 5.05 for the second.

First: S=c1[nH]c(-c2ccccc2)cn1-c1ccccc1
Second: CCN(CC)CCOC(=O)C(c1ccccc1)c1ccccc1 [Adiphenine HCl]
The “MBP+ mature oligodendrocyte number” value of the first is higher: 2.54 for the first, 0.0731 for the second.

Going from CN(C)c1ccc(/C=C2/C(=O)Nc3ccccc32)cc1 to Nc1ccc(-c2ccc3ccccc3n2)cc1 [BF-170 hydrochloride], the “MBP+ mature oligodendrocyte number” value falls from 0.789 to 0.146.

First: COc1cc(N)c(Cl)cc1C(=O)OCCN1CCCCC1
Second: CCCCOc1ccc(C(=O)CCN2CCCCC2)cc1 [Dyclonine HCl]
The “MBP+ mature oligodendrocyte number” value of the first is lower: -3.81 for the first, -1.91 for the second.

Compared with CCOc1cc(N)c(Cl)cc1C(=O)NCC1CN(Cc2ccc(F)cc2)CCO1 (stereo unspecified) [Mosapride Citrate], Nc1nccc(Oc2ccc(NC(=O)c3c[nH]cc(-c4ccc(F)cc4)c3=O)cc2F)c1Cl is lower in “MBP+ mature oligodendrocyte number” value: 23 for the first, 7.17 for the second.

First: C[C@H]1O[C@@H](Oc2c(-c3cc(O)c(O)c(O)c3)oc3cc(O)cc(O)c3c2=O)[C@@H](O)[C@@H](O)[C@@H]1O [Myricitrin]
Second: O=C(/C=C/c1ccc(O)c(O)c1)c1ccc(O)cc1O [Butein]
The “MBP+ mature oligodendrocyte number” value of the first is higher: 0.507 for the first, -4.58 for the second.

First: O=C(Cc1ccc(-c2ccc(OCCN3CCOCC3)cc2)cn1)NCc1ccccc1
Second: O=C(Nc1cccnc1)N1CCC(Cc2cccc(Oc3ccc(C(F)(F)F)cn3)c2)CC1 [PF 3845 hydrate]
The “MBP+ mature oligodendrocyte number” value of the first is lower: -5.77 for the first, 10.1 for the second.

Compared with Cc1c(OCC(F)(F)F)ccnc1C[S+]([O-])c1nc2ccccc2[nH]1 (stereo unspecified) [Lansoprazole], Cc1c(OCC(F)(F)F)ccnc1C[S@@+]([O-])c1nc2ccccc2[nH]1 [Dexlansoprazole] is higher in “MBP+ mature oligodendrocyte number” value: 7.5 ± 4.5 for the first, 17.2 for the second.

Compared with COCCCOc1ccnc(C[S+]([O-])c2nc3ccccc3[nH]2)c1C (stereo unspecified) [Rabeprazole sodium], CCCC(C(=O)OCCN(CC)CC)(c1ccccc1)c1ccccc1 [SKF-525A hydrochloride] is lower in “MBP+ mature oligodendrocyte number” value: 1.61 for the first, -3.42 for the second.

First: O=C(NCCCNc1nc(Nc2cccc(NC(=O)N3CCCC3)c2)ncc1I)c1cccs1
Second: O=C(Nc1cccnc1)N1CCC(Cc2cccc(Oc3ccc(C(F)(F)F)cn3)c2)CC1
The “MBP+ mature oligodendrocyte number” value of the first is lower: -6.61 for the first, 19.5 for the second.

First: O=C(Nc1cccc2cccnc12)c1ccc(N2C(=O)[C@@H]3[C@H](C2=O)[C@@H]2C=C[C@H]3C2)cc1 [IWR-1-endo]
Second: O=C(/C=C/c1ccccc1)NC(NC(=S)Nc1cccc2cccnc12)C(Cl)(Cl)Cl (stereo unspecified) [Salubrinal]
The “MBP+ mature oligodendrocyte number” value of the first is lower: -3.56 for the first, 19 for the second.

Going from O=C(C=Cc1ccccc1)NC(NC(=S)Nc1ccc(Cl)cc1)C(Cl)(Cl)Cl (stereo unspecified) to COC(=O)[C@H](c1ccccc1Cl)N1CCc2sccc2C1 [Clopidogrel], the “MBP+ mature oligodendrocyte number” value rises from -0.386 to 1.42.

Going from N=C(N)Nc1ccc(C(=O)Oc2ccc3cc(C(=N)N)ccc3c2)cc1 [Nafamostat Mesylate] to CCn1cc(-c2ccnc3[nH]c(-c4cccc(CN(C)C)c4)cc23)c(-c2ccc(NC(=O)N(C)C)cc2)n1, the “MBP+ mature oligodendrocyte number” value falls from -3.03 to -5.93.

First: NC1CONC1=O (racemic) [DL-Cycloserine]
Second: C[n+]1cccc(C(N)=O)c1 [1-Methylnicotinamide chloride]
The “MBP+ mature oligodendrocyte number” value of the first is higher: 0.353 for the first, -0.176 for the second.

Compared with O=C(Nc1ccccc1Br)N[C@@H]1CCN(c2ccc(C(F)(F)F)cn2)C1, Cn1ccc2cc3c(cc21)CCN3C(=O)Nc1cccnc1 is lower in “MBP+ mature oligodendrocyte number” value: 1.22 for the first, 0.574 for the second.

Compared with CN1CC(=O)N=C1NC(=O)Nc1cccc(Cl)c1 [Fenobam], Clc1ccccc1CN1CCc2sccc2C1 [Ticlopidine HCl] is higher in “MBP+ mature oligodendrocyte number” value: -0.794 for the first, 18.4 for the second.

Going from Nc1nc2c(c(=O)[nH]1)C[C@@H](CCc1ccc(C(=O)N[C@@H](CCC(=O)O)C(=O)O)cc1)CN2 [Lometrexol hydrate] to CC[C@H](NC(=O)[C@H](C)NC)C(=O)N1C[C@@H](O)C[C@H]1Cc1c(-c2[nH]c3cc(F)ccc3c2C[C@@H]2C[C@H](O)CN2C(=O)[C@H](CC)NC(=O)[C@H](C)NC)[nH]c2cc(F)ccc12 [Birinapant], the “MBP+ mature oligodendrocyte number” value falls from 0.225 to -5.76.

Compared with C[C@H](Oc1cc(-c2cnn(C3CCNCC3)c2)cnc1N)c1c(Cl)ccc(F)c1Cl [(S)-crizotinib], CCc1nc(N)nc(N)c1-c1ccc(Cl)cc1 [Pyrimethamine] is higher in “MBP+ mature oligodendrocyte number” value: -4.58 for the first, 49 for the second.

Compared with CCN(CC)CC#CCOC(=O)C(O)(c1ccccc1)C1CCCCC1 (stereo unspecified) [Oxybutynin Chloride], Cc1cc2nc(NCCCO)n(CC(=O)c3cc(C(C)(C)C)c(O)c(C(C)(C)C)c3)c2cc1C is lower in “MBP+ mature oligodendrocyte number” value: 13.5 for the first, -4 for the second.

CCN(CC)CC#CCOC(=O)C(O)(c1ccccc1)C1CCCCC1 (stereo unspecified) [Oxybutynin chloride] was tested, and the “MBP+ mature oligodendrocyte number” value was 29.7.
